Source: PubChem BioAssay (NCATS)
Unmarked numbers belong to inactive results. Calls follow the shape of the dose curve; as a rule, active = well fitted curve in the direction sought with a large enough effect; inconclusive = small, poorly fitted or top-dose-only effect, or another doubt; inactive = no such curve, though single readings can be large or run the other way.

Assay: Dual reporter qHTS for agonist of Pregnane X Receptor (hPXR) against the NCATS DSHEA and TCM libraries: Fluorescence readout (AID 1920058); also: 0% is about no effect
Conditions: PXR dual reporter cells; series mostly up to 40 µM; activation: at the top concentration
How it was run: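 HepG2 hPXR-Luc, 2000 cells/well, 5 h attach; cpds ~24 h, 37 °C/5% CO2; CellTiter-Fluor 1 h; fluor. Ex/Em 405/540 nm = viability.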

Compound | activation
O=C(/C=C/c1ccc(O)c(O)c1)O[C@@H]1CC(C(=O)O)=C[C@@H](O)[C@H]1O | -10.3%
CC(C)=CCCC(C)(OC1OC(COC2OC(CO)C(O)C2O)C(O)C(O)C1O)C1CCC2(C)C1C(O)CC1C3(C)CCC(OC4OC(CO)C(O)C(O)C4OC4OC(CO)C(O)C(O)C4O)C(C)(C)C3CCC12C (stereo not given) | 0.901%
CC[C@H](CC[C@@H](C)[C@H]1CCC2C3CCC4C[C@@H](O)CC[C@]4(C)C3CC[C@@]21C)C(C)C (stereo not given in full) | -9.59%
O=C(O)CC(O)(C(=O)O)C(O)C(=O)O (stereo not given) | -3.63%
CCCCCC(=O)CC | -24.5% [at 121 µM]
C=C1CC[C@H](O)C/C1=C\C=C1/CCC[C@]2(C)[C@@H]([C@H](C)CC[C@H](C)C(C)C)CC[C@@H]12 | 9.15%
CC1(C)C2CCC1(C)C(O)C2 (stereo not given) | -2.22%
O[C@@H]1[C@@H](O)[C@H](OC/C=C/c2ccccc2)O[C@H](CO[C@@H]2OC[C@H](O)[C@H](O)[C@H]2O)[C@H]1O | -7.53%
CC(=O)O[C@H]1[C@H](O[C@H]2CC[C@]34C[C@]35CC[C@]3(C)[C@@H]([C@@]6(C)CC[C@@H](C(C)(C)O)O6)[C@@H](O)C[C@@]3(C)[C@@H]5C[C@H](O[C@@H]3O[C@H](CO)[C@@H](O)[C@H](O)[C@H]3O)[C@H]4C2(C)C)OC[C@@H](O)[C@@H]1O | 11.5%
OCC1=C[C@@H](O)[C@@H]2C=CO[C@@H](OC3O[C@H](CO)[C@@H](O)[C@H](O)[C@H]3O)[C@H]12 (stereo not given in full) | 18%
CCCCCCCCCC=O | 8.29% [at 68.2 µM]
CC(=O)OC1CC2CCC1(C)C2(C)C (stereo not given) | 6.32%
CC(C)=CCCC(C)=CCCC(C)=CCCC=C(C)CCC=C(C)CCC=C(C)C | 0.0189%
CCCCCCCCCCCCCCCCCCCCCCCCCCCCCCO | 1.05% [at 5 µM]
CC(C)c1ccc(C=O)cc1 | 2.58% [at 68.2 µM]
O=Cc1ccccc1O | -1.63% [at 68.2 µM]
CC/C=C\C/C=C\C/C=C\C/C=C\CCCCC(=O)O | -3.85% [at 5 µM]
C=C1C[C@@]23CC[C@H]4[C@@](C)(CCC[C@@]4(C)C(=O)O[C@@H]4O[C@H](CO)[C@@H](O)[C@H](O)[C@H]4O)[C@@H]2CC[C@]1(O[C@@H]1O[C@H](CO)[C@@H](O)[C@H](O[C@@H]2O[C@H](CO)[C@@H](O)[C@H](O)[C@H]2O)[C@H]1O[C@@H]1O[C@@H](C)[C@H](O)[C@@H](O)[C@H]1O)C3 | -22.4%
C=C1C[C@]23CC[C@H]4[C@@](C)(CCC[C@@]4(C)C(=O)O)[C@@H]2CC[C@@]1(O[C@@H]1O[C@H](CO)[C@@H](O)[C@H](O)[C@H]1O[C@@H]1O[C@H](CO)[C@@H](O)[C@H](O)[C@H]1O)C3 | 0.944%
Cc1ccc(C(C)C)cc1 | -26.7% [at 68.2 µM]
Cc1ncc(COP(=O)(O)O)c(C)c1O | -7.52%
OCCc1ccc(O)cc1 | -0.98% [at 68.2 µM]
CN(CC(=O)O)C(=N)N | -3.22% [at 121 µM]
COc1ccc(C(=O)O)cc1 | -4.21% [at 68.2 µM]
CC(C)(O)[C@@H]1CC[C@](C)([C@@H]2[C@H](O)C[C@]3(C)C4C[C@@H](O[C@H]5O[C@@H](CO)[C@H](O)[C@@H](O)[C@@H]5O)C5C(C)(C)[C@H](O[C@H]6OC[C@H](O)[C@@H](O)[C@@H]6O)CC[C@]56CC46CC[C@@]23C)O1 (stereo not given in full) | 8.79%
C=CC(=C)CCC=C(C)C | 7.51%
CC1=CCC(O)(C(C)C)CC1 (stereo not given) | -0.956% [at 68.2 µM]
CCCCCC/C=C\CCCCCCCC(=O)O | -17.8%
CC(C)=CCC[C@](C)(O[C@@H]1O[C@H](CO)[C@@H](O)[C@H](O)[C@H]1O)[C@H]1CC[C@]2(C)[C@@H]1[C@H](O)C[C@@H]1[C@@]3(C)CC[C@H](O)C(C)(C)[C@@H]3[C@@H](O[C@@H]3O[C@H](CO)[C@@H](O)[C@H](O)[C@H]3O[C@@H]3O[C@@H](C)[C@H](O)[C@@H](O)[C@H]3O)C[C@]12C | 13.4%
C[C@@H]1O[C@@H](OC[C@H]2OC(Oc3c(-c4ccc(O)c(O)c4)oc4cc(O)cc(O)c4c3=O)[C@H](O)[C@@H](O)[C@@H]2O)[C@H](O)[C@H](O)[C@H]1O (stereo not given in full) | -48.7%
